# Assay results as given in PubChem BioAssay (Tox21).
# Results filed as inconclusive are left out. Where a call stands in place of a potency, no number is given. The source made the active and inactive calls. The call rests on the fitted dose curve.
# Tested on: estrogen-related receptor alpha (ERRalpha) with PGC-1alpha coactivator, human
# Assay: qHTS assay to identify small molecule antagonists of the estrogen related receptor signaling pathway with the pleiotropic PPARgamma coactivator (PGC) (AID 1224821); further: nearly all actives have a fitted effect of over 50% in size
# Details: ERR/PGC reporter cell line, luciferase, antagonist mode; series mostly up to 92.2 µM
# Source text: National Center for Advancing Translational Sciences [NCATS]
# NIH Chemical Genomics Center [NCGC]
# U.S. Environmental Protection Agency [EPA]
# National Institutes of Environmental Health Sciences [NIEHS]
# National Toxicology Program [NTP]
# U.S. Food and Drug Administration [FDA]
# Estrogen related receptors (ERRs), the first orphan nuclear receptors discovered, play an important role in the control of cellular energy metabolism. ERRs are required for high-energy production in response to the environmental challenges. The pleiotropic PPARgamma coactivator (PGC) is a major partner of ERR and a key regulator in energy homeostasis. Together they have been implicated in the etiology of metabolic disorders such as Type 2 diabetes and metabolic syndrome. ERR-alpha was also identified as an adverse marker for breast cancer progression; ERR-alpha-positive tumors have a poor prognosis. To screen and to identify environmental compounds that perturb the ERR and PGC/ERR signaling pathways could provide valuable information for potential therapeutic or preventive measures in the treatment of metabolic disease. For identifying PGC/ERR antagonists, PGC/ERR cell line (provided by NTP) has been used to screen LOPAC library.
# Tox21 Assay Protocol Summary:
# The PGC/ERR cells were dispensed at 2,000 cells/5 ul/well in 1536-well white plates using a Multidrop dispenser. After the assay plates were incubated at a 37 C/5% CO2 incubator for 6 hours, 23 nL of compounds dissolved in DMSO, positive and negative controls or DMSO only was transferred to the assay plate by a pin tool. The plates were incubated at 37 C for 18 hours. 4 ul/well of One-Glo reagent was added into the assay plates using a Flying Reagent Dispenser. After 30 min incubation at room temperature, the luminescence intensity in the plates was measured using a ViewLux plate reader.
# Potency means the concentration at half of the fitted maximal effect.
row,SMILES,Potency
1,NCC(CC(=O)O)c1ccc(Cl)cc1 (stereo unspecified),inactive
2,NC(=O)CI,11.9 µM (active)
3,O=S(=O)(O)C(F)(F)C(F)(F)C(F)(F)C(F)(F)F,inactive
4,CCCCOC(=O)c1ccccc1C(=O)OCc1ccccc1,inactive
5,c1cc2ccc3cccc4ccc(c1)c2c34,inactive
6,COCCOCCO,inactive
7,CC(=O)[C@H]1CC[C@H]2[C@@H]3CC[C@H]4C[C@](C)(O)CC[C@]4(C)[C@H]3CC[C@]12C,inactive
8,C=CC(=O)NCNC(=O)C=C,inactive
9,CC(C)=CCOc1c2occc2cc2ccc(=O)oc12,inactive
10,c1ccc(C2CC2)c(OCC2=NCCN2)c1,inactive
11,OCCCBr,inactive
